# Test results published in publication PMC7862700, “An all-to-all approach to the identification of sequence-specific readers for epigenetic DNA modifications on cytosine”.
# What was measured:
# Assay in all cases: DAPPL (digital affinity profiling via proximity ligation, sequencing); 10 mM Tris-HCl pH 7.5, 50 mM NaCl, 1 mM DTT, 4% glycerol, room temperature, 30 min; GST-TFs on glutathione beads, 16-mer random dsDNA library, 0.1% formaldehyde crosslink after washing; high values mean tight binding
# [1] = molecular target: T1, FLI1 (Homo sapiens, UniProt Q01543 1-452); settings: protein: recombinant; tags: N-terminal GST; dsDNA, one strand shown
# T1 sequence: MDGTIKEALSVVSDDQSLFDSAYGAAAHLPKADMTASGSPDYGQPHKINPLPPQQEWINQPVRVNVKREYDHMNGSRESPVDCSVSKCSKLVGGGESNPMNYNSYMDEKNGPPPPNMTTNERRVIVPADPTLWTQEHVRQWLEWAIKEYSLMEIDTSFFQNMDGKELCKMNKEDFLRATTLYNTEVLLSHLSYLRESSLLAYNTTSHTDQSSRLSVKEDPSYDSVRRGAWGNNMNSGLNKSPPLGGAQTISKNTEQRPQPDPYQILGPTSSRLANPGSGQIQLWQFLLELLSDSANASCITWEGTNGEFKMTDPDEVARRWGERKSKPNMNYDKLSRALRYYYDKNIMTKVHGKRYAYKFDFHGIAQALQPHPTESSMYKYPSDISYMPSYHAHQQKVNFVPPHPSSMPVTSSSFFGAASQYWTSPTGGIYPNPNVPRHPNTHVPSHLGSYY
# Procedure, shortened: (§1)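 The binding signal reported is, for every hexamer, its read frequency for a factor over its read frequency for the tag-only sample. Reads came from pools of yeast-expressed, GST-fused human transcription factors on glutathione beads, barcoded with DNA and mixed with that sample, which were incubated with 200 nmole of a random double-stranded 16-mer DNA library in Tris/NaCl/DTT/glycerol buffer at room temperature for 30 min. After washing, the pools were crosslinked with 0.1% formaldehyde, proximity-ligated with BsaI/T4 ligase for 1 h at 37 °C, PCR-amplified and sequenced on an Illumina NextSeq500.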
# [2] = molecular target: T2, ELK1 (Homo sapiens, UniProt P19419 1-428); settings: protein: recombinant; tags: N-terminal GST; dsDNA, one strand shown
# T2 sequence: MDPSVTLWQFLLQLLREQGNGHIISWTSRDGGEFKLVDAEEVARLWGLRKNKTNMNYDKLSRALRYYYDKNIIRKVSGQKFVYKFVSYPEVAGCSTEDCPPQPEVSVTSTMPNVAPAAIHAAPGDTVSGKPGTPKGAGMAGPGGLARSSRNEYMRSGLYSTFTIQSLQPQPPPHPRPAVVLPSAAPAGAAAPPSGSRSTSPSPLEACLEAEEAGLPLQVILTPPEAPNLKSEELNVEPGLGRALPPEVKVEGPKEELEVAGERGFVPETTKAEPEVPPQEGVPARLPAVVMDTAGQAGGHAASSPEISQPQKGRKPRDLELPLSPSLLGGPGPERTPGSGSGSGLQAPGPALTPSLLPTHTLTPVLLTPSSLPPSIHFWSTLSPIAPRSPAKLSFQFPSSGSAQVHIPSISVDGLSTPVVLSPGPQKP
# Procedure, shortened: as §1
# [3] = molecular target: T3, GABPA (Homo sapiens, UniProt Q06546 1-454); settings: protein: recombinant; tags: N-terminal GST; dsDNA, one strand shown
# T3 sequence: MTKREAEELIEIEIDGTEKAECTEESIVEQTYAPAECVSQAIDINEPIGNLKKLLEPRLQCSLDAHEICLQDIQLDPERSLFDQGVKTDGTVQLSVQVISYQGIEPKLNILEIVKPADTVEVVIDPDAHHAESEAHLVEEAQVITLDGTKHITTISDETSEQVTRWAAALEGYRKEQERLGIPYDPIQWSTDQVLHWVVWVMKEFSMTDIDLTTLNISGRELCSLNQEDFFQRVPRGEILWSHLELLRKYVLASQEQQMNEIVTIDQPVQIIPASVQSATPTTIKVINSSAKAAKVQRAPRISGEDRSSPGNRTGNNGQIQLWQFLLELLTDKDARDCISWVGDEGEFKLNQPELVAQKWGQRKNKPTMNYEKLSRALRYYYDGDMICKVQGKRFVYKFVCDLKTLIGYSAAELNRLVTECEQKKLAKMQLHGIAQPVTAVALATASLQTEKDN
# Procedure, shortened: as §1
# [4] = molecular target: T4, ERG (Homo sapiens, UniProt P11308 1-479); settings: protein: recombinant; tags: N-terminal GST; dsDNA, one strand shown
# T4 sequence: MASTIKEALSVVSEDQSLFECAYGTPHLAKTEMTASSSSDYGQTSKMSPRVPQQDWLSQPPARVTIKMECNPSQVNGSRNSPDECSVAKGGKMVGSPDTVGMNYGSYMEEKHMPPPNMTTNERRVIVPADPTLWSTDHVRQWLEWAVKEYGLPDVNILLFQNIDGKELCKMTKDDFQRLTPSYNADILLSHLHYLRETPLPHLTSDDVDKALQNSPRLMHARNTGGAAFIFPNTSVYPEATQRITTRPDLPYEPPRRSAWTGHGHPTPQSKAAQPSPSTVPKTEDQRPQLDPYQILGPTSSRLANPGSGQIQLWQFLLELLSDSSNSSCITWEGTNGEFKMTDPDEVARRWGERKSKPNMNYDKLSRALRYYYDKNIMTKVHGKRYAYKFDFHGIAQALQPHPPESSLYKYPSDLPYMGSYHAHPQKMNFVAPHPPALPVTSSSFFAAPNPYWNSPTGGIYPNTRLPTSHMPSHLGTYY
# Procedure, shortened: as §1
# [5] = molecular target: ELF1 (Homo sapiens, UniProt P32519 1-619); settings: protein: recombinant; tags: N-terminal GST; dsDNA, one strand shown
# Sequence of ELF1 (P32519 whole entry): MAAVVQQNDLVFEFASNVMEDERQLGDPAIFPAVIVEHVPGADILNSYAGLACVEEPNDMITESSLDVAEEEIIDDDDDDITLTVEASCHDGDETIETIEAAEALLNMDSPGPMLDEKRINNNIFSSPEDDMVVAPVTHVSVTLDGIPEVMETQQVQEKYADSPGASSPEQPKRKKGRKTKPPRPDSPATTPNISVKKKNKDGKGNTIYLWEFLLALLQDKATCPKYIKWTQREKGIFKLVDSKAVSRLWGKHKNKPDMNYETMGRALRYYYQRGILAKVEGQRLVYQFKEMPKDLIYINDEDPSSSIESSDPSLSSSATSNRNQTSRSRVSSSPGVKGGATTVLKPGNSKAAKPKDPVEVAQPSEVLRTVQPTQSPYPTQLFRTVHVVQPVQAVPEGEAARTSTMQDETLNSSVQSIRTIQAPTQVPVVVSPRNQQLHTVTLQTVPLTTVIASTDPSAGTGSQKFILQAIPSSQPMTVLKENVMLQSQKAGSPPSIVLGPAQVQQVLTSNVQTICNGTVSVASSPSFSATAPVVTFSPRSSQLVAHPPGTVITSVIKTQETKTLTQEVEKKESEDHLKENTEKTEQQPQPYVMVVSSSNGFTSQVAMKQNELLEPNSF
# Procedure, shortened: as §1
# [6] = molecular target: T5, EHF (Homo sapiens, UniProt Q9NZC4 1-300); settings: protein: recombinant; tags: N-terminal GST; dsDNA, one strand shown
# T5 sequence: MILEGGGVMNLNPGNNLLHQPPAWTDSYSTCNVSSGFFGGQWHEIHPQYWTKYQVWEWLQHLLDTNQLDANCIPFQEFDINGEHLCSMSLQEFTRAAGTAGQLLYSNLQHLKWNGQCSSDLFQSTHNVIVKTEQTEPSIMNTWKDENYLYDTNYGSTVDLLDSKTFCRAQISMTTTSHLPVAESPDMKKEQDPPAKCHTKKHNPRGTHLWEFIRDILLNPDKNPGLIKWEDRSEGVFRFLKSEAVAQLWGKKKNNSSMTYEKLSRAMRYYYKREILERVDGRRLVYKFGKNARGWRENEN
# Procedure, shortened: as §1
# [7] = molecular target: SPI1 (Homo sapiens, UniProt P17947 1-270); settings: protein: recombinant; tags: N-terminal GST; dsDNA, one strand shown
# Procedure, shortened: as §1
# [8] = molecular target: SPIB (Homo sapiens, UniProt Q01892 1-262); settings: protein: recombinant; tags: N-terminal GST; dsDNA, one strand shown
# Sequence of SPIB (Q01892 whole entry): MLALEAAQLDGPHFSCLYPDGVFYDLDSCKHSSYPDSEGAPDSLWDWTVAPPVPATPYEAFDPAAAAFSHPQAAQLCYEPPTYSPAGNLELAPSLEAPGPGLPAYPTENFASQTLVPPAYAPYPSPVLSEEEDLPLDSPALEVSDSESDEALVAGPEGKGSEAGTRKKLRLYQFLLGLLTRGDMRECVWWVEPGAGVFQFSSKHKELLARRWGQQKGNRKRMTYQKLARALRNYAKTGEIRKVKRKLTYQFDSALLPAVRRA
# Procedure, shortened: as §1
# [9] = molecular target: T6, ELK3 (Homo sapiens, UniProt P41970 1-407); settings: protein: recombinant; tags: N-terminal GST; dsDNA, one strand shown
# T6 sequence: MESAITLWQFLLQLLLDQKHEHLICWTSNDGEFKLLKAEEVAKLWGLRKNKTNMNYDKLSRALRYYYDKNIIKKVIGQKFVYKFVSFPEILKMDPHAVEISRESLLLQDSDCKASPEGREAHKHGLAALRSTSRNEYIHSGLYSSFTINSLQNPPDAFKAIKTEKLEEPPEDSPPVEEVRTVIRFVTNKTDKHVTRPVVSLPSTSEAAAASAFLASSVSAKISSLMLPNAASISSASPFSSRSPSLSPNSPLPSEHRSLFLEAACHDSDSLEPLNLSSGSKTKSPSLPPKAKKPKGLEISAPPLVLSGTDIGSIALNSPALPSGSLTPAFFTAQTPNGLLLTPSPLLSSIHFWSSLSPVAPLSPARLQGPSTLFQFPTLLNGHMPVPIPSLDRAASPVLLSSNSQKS
# Procedure, shortened: as §1
# [10] = molecular target: T7, FEV (Homo sapiens, UniProt Q99581 1-238); settings: protein: recombinant; tags: N-terminal GST; dsDNA, one strand shown
# T7 sequence: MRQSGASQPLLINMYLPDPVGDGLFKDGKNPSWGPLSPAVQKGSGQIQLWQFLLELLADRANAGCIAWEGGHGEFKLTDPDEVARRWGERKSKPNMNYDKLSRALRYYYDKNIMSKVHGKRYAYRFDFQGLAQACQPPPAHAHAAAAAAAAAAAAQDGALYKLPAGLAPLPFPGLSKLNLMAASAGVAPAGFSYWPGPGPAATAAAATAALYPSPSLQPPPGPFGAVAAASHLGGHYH
# Procedure, shortened: as §1
# [11] = molecular target: ETV5 (Homo sapiens, UniProt P41161 1-510); settings: protein: recombinant; tags: N-terminal GST; dsDNA, one strand shown
# Sequence of ETV5 (P41161 whole entry): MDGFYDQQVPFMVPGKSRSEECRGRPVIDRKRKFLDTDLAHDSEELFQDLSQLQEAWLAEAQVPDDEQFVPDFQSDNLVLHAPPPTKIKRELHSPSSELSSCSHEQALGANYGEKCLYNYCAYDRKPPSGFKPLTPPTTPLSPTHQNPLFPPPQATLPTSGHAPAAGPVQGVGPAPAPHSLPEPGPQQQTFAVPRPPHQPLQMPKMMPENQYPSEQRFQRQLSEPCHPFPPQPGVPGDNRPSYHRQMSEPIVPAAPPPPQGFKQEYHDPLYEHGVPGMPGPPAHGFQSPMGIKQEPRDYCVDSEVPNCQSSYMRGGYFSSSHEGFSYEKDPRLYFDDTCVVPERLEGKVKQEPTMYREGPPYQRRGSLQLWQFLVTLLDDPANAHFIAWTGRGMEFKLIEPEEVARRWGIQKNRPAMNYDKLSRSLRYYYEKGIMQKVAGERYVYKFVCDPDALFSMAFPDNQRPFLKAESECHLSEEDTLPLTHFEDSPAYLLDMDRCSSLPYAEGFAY
# Procedure, shortened: as §1
# [12] = molecular target: HSF1 (Homo sapiens, UniProt Q00613 1-529); settings: protein: recombinant; tags: N-terminal GST; chain copies: 3; dsDNA, one strand shown
# Sequence of HSF1 (Q00613 whole entry): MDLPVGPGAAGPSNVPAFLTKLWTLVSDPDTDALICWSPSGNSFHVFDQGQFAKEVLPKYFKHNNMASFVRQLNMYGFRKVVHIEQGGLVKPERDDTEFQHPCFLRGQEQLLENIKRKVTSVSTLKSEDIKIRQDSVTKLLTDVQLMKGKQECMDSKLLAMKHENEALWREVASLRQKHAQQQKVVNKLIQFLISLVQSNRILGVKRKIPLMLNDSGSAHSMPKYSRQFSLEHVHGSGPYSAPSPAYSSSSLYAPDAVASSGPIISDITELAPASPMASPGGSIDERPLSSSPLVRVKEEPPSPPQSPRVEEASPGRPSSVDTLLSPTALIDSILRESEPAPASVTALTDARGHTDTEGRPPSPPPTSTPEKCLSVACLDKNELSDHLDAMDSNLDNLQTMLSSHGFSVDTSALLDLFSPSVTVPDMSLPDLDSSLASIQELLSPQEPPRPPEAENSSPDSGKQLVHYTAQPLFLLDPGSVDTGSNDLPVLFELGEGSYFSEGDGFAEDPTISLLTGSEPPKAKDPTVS
# Procedure, shortened: as §1
# [13] = molecular target: T8, SPIC (Homo sapiens, UniProt Q8N5J4 1-248); settings: protein: recombinant; tags: N-terminal GST; dsDNA, one strand shown
# T8 sequence: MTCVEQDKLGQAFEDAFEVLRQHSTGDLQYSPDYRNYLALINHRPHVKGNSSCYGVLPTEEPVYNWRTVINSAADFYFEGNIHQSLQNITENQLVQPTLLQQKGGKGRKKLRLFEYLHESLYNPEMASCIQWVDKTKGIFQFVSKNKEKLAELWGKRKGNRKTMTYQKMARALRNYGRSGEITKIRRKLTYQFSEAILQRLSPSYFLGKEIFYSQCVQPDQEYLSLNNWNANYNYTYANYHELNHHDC
# Procedure, shortened: as §1
# [14] = molecular target: ELF4 (Homo sapiens, UniProt Q99607 1-663); settings: protein: recombinant; tags: N-terminal GST; dsDNA, one strand shown
# Sequence of ELF4 (Q99607 whole entry): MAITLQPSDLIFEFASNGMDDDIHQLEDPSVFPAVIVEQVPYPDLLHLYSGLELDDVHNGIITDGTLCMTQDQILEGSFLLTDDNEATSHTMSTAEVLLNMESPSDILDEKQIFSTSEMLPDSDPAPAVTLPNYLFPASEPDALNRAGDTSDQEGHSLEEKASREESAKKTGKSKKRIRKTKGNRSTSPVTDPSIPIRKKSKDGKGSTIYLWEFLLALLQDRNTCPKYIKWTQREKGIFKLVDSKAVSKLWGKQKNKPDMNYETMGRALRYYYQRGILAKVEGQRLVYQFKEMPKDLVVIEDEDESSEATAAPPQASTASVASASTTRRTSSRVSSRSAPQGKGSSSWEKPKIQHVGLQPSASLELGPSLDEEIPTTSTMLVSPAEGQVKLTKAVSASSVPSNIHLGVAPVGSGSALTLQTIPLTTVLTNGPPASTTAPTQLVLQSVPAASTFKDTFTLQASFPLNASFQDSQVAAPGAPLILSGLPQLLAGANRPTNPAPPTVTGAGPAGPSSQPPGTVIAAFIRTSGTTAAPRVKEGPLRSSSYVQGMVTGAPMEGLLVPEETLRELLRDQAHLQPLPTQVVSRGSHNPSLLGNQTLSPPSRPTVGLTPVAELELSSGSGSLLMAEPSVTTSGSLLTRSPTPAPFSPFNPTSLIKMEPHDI
# Procedure, shortened: as §1
# [15] = molecular target: T9, ELK4 (Homo sapiens, UniProt P28324-2 1-405); settings: protein: recombinant; tags: N-terminal GST; dsDNA, one strand shown
# T9 sequence: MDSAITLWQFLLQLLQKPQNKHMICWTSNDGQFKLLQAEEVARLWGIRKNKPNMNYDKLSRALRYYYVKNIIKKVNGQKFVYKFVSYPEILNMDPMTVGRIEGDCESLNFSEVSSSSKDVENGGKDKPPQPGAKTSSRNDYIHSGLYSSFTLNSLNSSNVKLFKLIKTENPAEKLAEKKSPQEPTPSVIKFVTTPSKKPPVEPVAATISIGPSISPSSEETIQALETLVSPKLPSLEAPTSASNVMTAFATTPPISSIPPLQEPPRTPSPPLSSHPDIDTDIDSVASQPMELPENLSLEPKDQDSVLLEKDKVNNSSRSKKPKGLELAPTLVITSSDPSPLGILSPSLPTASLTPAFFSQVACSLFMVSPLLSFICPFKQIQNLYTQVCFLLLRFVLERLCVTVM
# Procedure, shortened: as §1
# [16] = molecular target: T10, ETV2 (Homo sapiens, UniProt O00321 1-342); settings: protein: recombinant; tags: N-terminal GST; dsDNA, one strand shown
# T10 sequence: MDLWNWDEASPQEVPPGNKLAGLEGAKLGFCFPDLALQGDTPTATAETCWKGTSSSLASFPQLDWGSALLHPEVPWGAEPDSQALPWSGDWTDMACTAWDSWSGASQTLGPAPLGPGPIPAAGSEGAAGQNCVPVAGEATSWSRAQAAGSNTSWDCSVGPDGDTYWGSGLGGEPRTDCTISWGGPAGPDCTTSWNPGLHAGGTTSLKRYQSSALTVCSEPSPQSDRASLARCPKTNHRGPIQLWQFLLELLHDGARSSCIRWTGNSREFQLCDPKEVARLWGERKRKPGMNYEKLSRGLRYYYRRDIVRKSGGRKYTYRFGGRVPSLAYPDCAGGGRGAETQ
# Procedure, shortened: as §1
# [17] = molecular target: T11, ELF3 (Homo sapiens, UniProt P78545 1-371); settings: protein: recombinant; tags: N-terminal GST; dsDNA, one strand shown
# T11 sequence: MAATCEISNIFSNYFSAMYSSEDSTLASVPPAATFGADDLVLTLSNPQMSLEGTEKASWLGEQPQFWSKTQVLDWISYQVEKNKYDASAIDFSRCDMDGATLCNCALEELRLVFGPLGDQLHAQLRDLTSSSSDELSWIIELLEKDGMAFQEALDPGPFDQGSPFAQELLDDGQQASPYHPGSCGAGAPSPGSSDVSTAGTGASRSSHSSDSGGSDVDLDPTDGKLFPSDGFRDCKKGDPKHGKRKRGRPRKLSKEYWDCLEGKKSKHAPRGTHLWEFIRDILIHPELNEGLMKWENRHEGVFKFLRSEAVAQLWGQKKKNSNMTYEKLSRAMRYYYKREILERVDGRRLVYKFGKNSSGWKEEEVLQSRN
# Procedure, shortened: as §1
# [18] = molecular target: ETV1 (Homo sapiens, UniProt P50549 1-477); settings: protein: recombinant; tags: N-terminal GST; dsDNA, one strand shown
# Sequence of ETV1 (P50549 whole entry): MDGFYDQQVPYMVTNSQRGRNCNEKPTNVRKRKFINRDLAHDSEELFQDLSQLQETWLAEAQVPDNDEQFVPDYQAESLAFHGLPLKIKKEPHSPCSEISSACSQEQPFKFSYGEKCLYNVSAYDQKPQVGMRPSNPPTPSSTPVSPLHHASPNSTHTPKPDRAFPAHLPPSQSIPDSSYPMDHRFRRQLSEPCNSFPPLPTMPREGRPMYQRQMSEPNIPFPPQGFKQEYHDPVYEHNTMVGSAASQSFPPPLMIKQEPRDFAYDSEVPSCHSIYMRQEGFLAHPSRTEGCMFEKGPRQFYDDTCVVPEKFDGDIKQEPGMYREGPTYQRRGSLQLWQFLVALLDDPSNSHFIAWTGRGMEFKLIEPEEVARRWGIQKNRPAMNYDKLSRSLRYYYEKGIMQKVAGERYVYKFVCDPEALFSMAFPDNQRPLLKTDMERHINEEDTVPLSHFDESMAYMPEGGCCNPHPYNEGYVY
# Procedure, shortened: as §1
sequence,measurement,setting,value
TGCCGC,binding signal,[1],"1.33 fold enrichment (6-mer frequency, TF over GST control)"
same,binding signal,[2],"1.3 fold enrichment (6-mer frequency, TF over GST control)"
same,binding signal,[3],"1.33 fold enrichment (6-mer frequency, TF over GST control)"
same,binding signal,[4],"1.24 fold enrichment (6-mer frequency, TF over GST control)"
same,binding signal,[5],"1.28 fold enrichment (6-mer frequency, TF over GST control)"
same,binding signal,[6],"1.28 fold enrichment (6-mer frequency, TF over GST control)"
same,binding signal,[7],"1.37 fold enrichment (6-mer frequency, TF over GST control)"
same,binding signal,[8],"1.36 fold enrichment (6-mer frequency, TF over GST control)"
same,binding signal,[9],"1.26 fold enrichment (6-mer frequency, TF over GST control)"
same,binding signal,[10],"1.27 fold enrichment (6-mer frequency, TF over GST control)"
same,binding signal,[11],"1.23 fold enrichment (6-mer frequency, TF over GST control)"
same,binding signal,[12],"1.03 fold enrichment (6-mer frequency, TF over GST control)"
same,binding signal,[13],"1.15 fold enrichment (6-mer frequency, TF over GST control)"
same,binding signal,[14],"1.35 fold enrichment (6-mer frequency, TF over GST control)"
same,binding signal,[15],"1.23 fold enrichment (6-mer frequency, TF over GST control)"
same,binding signal,[16],"1.06 fold enrichment (6-mer frequency, TF over GST control)"
same,binding signal,[17],"1.07 fold enrichment (6-mer frequency, TF over GST control)"
same,binding signal,[18],"1.3 fold enrichment (6-mer frequency, TF over GST control)"
